# This is part of a sample that, as a whole, favours compounds with a hit. Of some 83,000 tested, about 20% had one in any assay.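 Single-concentration screen, 48 h exposure, 96-well plates. Endpoint: percent growth. Below 10 = active.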 Unmarked numbers belong to inactive results. Calls of active or inactive are those of the source.
# What was measured:
# Assay in all cases: NCI-60 one-dose screen, 48 h (100 = growth as untreated, 0 = no growth, -100 = all killed)
# Details in all cases: 10 µM unless noted
# [1] = tested on: HT29 colon
# [2] = tested on: SNB-75 CNS
# [3] = tested on: SNB-19 CNS
# [4] = tested on: U251 CNS
# [5] = tested on: PC-3 prostate
# [6] = tested on: SK-MEL-28 melanoma
# [7] = tested on: SK-MEL-2 melanoma
# [8] = tested on: EKVX NSCLC
# [9] = tested on: SN12C renal
# [10] = tested on: UO-31 renal
# [11] = tested on: TK-10 renal
# [12] = tested on: ACHN renal
# [13] = tested on: CAKI-1 renal
# [14] = tested on: A498 renal
# [15] = tested on: CCRF-CEM leukemia
# [16] = tested on: MOLT-4 leukemia
# [17] = tested on: SR leukemia
# [18] = tested on: SK-MEL-5 melanoma
# [19] = tested on: UACC-62 melanoma
# [20] = tested on: LOX IMVI melanoma
Compound,growth [1],growth [2],growth [3] [%],growth [4],growth [5],growth [6],growth [7],growth [8] [%],growth [9],growth [10],growth [11],growth [12],growth [13],growth [14],growth [15],growth [16],growth [17],growth [18] [%],growth [19],growth [20]
ClC1C2CC(c3ccccc32)C1Cl (configuration not stated),100%,102%,104,106%,104%,108%,104%,123,102%,108%,108%,104%,118%,92.4%,96.8%,101%,106%,–,–,–
CCOC(=O)c1c(C)nc(C)c(C(=O)OCC)c1-c1cccnc1,96.5%,81.7%,96.1,94.1%,–,119%,110%,105,109%,94%,121%,99.5%,106%,125%,102%,54.8%,53.7%,97.5,105%,96.1%
CC(C)c1ccc(C(=O)Nc2sc3c(CN(C)C)c(O)ccc3c2C(N)=O)cc1,2.74% (active),48.5%,84.4,34.3%,–,84.2%,96.4%,86.7,55.9%,34.1%,97.4%,61.3%,79.6%,82.5%,-17.9% (active),15.2%,-2.24% (active),88.3,104%,-88.3% (active)
CCOc1nc(-c2ccccc2)cc2c(O)c(C(=O)n3nc(C)cc3C)[nH]c(=O)c12,104%,94.4%,102,99.5%,101%,109%,–,–,101%,96%,108%,100%,119%,101%,96.5%,99%,96.2%,–,110%,–
CC(=O)O[C@H]1C(=O)[C@@]2(C)C([C@H](OC(=O)c3ccccc3)[C@]3(O)C[C@H](OC(=O)[C@H](O)[C@@H](NC(=O)c4ccccc4)c4ccccc4)C(C)=C1C3(C)C)[C@]1(OC(C)=O)CO[C@@H]1C[C@@H]2O (some centres not stated),3.07% (active),-19% (active),36.2,13.5%,19.7%,57.5%,-5.52% (active),48.3,38.1%,33.6%,20.6%,41%,44.7%,30.8%,14%,28.3%,–,–,–,44.3%
C[C@@H]1CC[C@H]2[C@@H](C)C(O)O[C@@H]3O[C@]4(C)CC[C@@H]1[C@]32OO4 (some centres not stated),17.7%,52.5%,57.7,25.5%,15.1%,–,27%,29.9,23.6%,1.61% (active),27.3%,22.1%,22.9%,68.2%,28.5%,33.8%,–,–,31%,11.7%
COc1cc(/C=C2\CCC/C(=C\c3ccc(OCC4CO4)c(OC)c3)C2=O)ccc1OCC1CO1 (configuration not stated),-15% (active),51.4%,63.4,12.7%,50.7%,14.8%,49.7%,–,23.8%,47.6%,58.5%,30.2%,72.2%,63.9%,1.96% (active),-12.6% (active),-3.1% (active),–,3.6% (active),-59.9% (active)
O=C(Nc1ccc(Nc2ccncc2)cc1)c1ccc(Nc2ccnc3ccc([N+](=O)[O-])cc23)cc1[N+](=O)[O-],103%,85.8%,29.6,-46.1% (active),–,54.6%,82.2%,50,68%,52.8%,102%,65.9%,89.3%,120%,98.8%,109%,–,103,91.1%,21.1%
O=C(Nc1cccc(C(F)(F)F)c1)Nc1ccc(OCc2nnc(-c3ccc(Cl)cc3)o2)c(F)c1,60.2%,39.4%,69.9,52.7%,45.9%,73.5%,78.7%,–,77.3%,73.9%,81.3%,51.2%,80.1%,79%,60.8%,66.7%,66.3%,–,68.8%,63.5%
C/C(=C\CCc1ccsc1)CC/C=C(\C)CCCN1CCC(CO)CC1,-42.6% (active),41.1%,52.6,-3.53% (active),41.2%,9.39% (active),–,–,51.5%,23.4%,22.6%,44%,45.3%,25.5%,2.24% (active),-22.2% (active),-44.8% (active),–,–,–
Nc1c2ccccc2nc2ccccc12 (tested in a mixture with another compound),0.0152% (active),31.9%,29.4,13.7%,17%,36.2%,-5.63% (active),22.6,20.1%,14.9%,15.5%,8.26% (active),20.2%,0.179% (active),26.2%,15.4%,–,–,–,4.92% (active)
C/C(=C\CCc1ccoc1)CC/C=C(\C)CCCN1CCC(CO)CC1,6.48% (active),36.4%,76.2,40%,57.8%,56.3%,–,–,71.1%,75.1%,–,59.4%,82.7%,45%,37.9%,24.6%,2.6% (active),–,–,–
CCC(=O)Nc1ccccc1C#C/C=C\C#Cc1ccccc1C(F)(F)F,47.9%,32.3%,66.4,34.9%,–,83.8%,12.4%,52.7,58.8%,22.4%,75%,53.4%,45%,11.8%,39.1%,74.2%,117%,60.2,38.2%,56.1%
COc1ccc(-c2oc3cc(O)c(OC)c(O)c3c(=O)c2OC)cc1O,46.2%,16.4%,30.9,14%,15.5%,60.6%,45.6%,83.8,–,35.5%,–,37.5%,72.2%,–,-4.31% (active),14.4%,7.87% (active),–,36%,15.8%
Cc1ccc2c(c1)C(=O)/C(=C/c1ncc([N+](=O)[O-])n1C)O2,-19.8% (active),73.8%,11.8,-19% (active),-2.93% (active),-17.2% (active),-57.8% (active),–,-15.3% (active),-39.7% (active),-29.8% (active),5.3% (active),-32.1% (active),76.4%,0.686% (active),-2.13% (active),11%,–,-13% (active),-3.36% (active)
O=C(C(=O)N1CCCCC1)c1ccc(OC2OC(CO)C(O)C(O)C2O)cc1 (configuration not stated),100%,91.9%,96.8,96.4%,97.3%,–,99.4%,111,98.9%,105%,107%,107%,94.4%,126%,97.7%,87.7%,101%,–,97.9%,–
COc1ccc(/C=C(\C#N)c2ccccc2)cc1,85.5%,64.6%,80.8,81.4%,83.3%,90.6%,–,–,86.6%,85.6%,–,97.3%,78.2%,79.4%,93.1%,96.1%,55.7%,–,–,89.7%
N=c1ccn2c(n1)O[C@@H]1[C@@H](O)[C@H](CO)O[C@@H]12,54.2%,82.8%,64.8,52.2%,57.9%,69.9%,82.7%,98.8,–,15.5%,67.2%,11.8%,55.3%,99.3%,31.5%,28.2%,–,–,81.2%,67.9%

Compound,growth [1],growth [2],growth [3] [%],growth [4],growth [5],growth [6],growth [7],growth [8] [%],growth [9],growth [10],growth [11],growth [12],growth [13],growth [14],growth [15],growth [16],growth [17],growth [18] [%],growth [19],growth [20]
C/C(=C\CCc1ccsc1)CC/C=C(\C)CCCN1CCN(CCO)CC1,-34.4% (active),42.7%,64,6.55% (active),55.3%,58.1%,–,–,55.2%,62.1%,40%,50.6%,77.6%,39.2%,24.1%,2.14% (active),-29.1% (active),–,-73.9% (active),–
C[n+]1ccc(C#N)c2ccccc21,65.1%,85.7%,109,104%,107%,106%,77.5%,–,104%,55.4%,129%,81.9%,–,95.3%,54.1%,64.5%,67.5%,–,115%,85.5%
O=C1CCCN1C1CCN(Cc2cc3ccccc3[nH]c2=O)c2ccccc21 (configuration not stated),92.9%,79.3%,96.8,96.1%,–,103%,96.1%,79,88.3%,52.5%,93.3%,89.1%,79.3%,111%,76.4%,68.7%,73.1%,86.1,85.5%,90.4%
Clc1ccc(CCC(Cn2ccnc2)Sc2c(Cl)cccc2Cl)cc1 (configuration not stated),26.7%,92.5%,80.2,57.2%,26.5%,102%,72.8%,52.2,–,30.5%,52.4%,65.4%,43.3%,73.7%,35.1%,34.6%,–,–,55%,40.5%
O=C(CSc1nnc(Nc2ccccc2)s1)NCCc1ccc(F)cc1,105%,119%,100,105%,–,134%,66.2%,91.7,103%,48.4%,128%,107%,106%,93.1%,117%,103%,164%,97.2,90%,99.8%
COc1ccc(C(=O)COc2cccc(/C=C3\Oc4ccc5ccccc5c4C3=O)c2)cc1,46.2%,44.8%,105,84%,–,116%,59.1%,89.6,75%,-54.4% (active),90.1%,97.5%,27.6%,139%,–,18.9%,15.9%,78.6,76.4%,-80.4% (active)
Cc1cc(NC(=O)Nc2cccc3ccccc23)no1,108%,91.4%,105,93.6%,–,116%,101%,102,109%,89%,146%,98.4%,104%,126%,107%,106%,81.2%,99,90.6%,95.9%
Cc1ccc(C(C)C)cc1NC(=O)Nc1ccc([N+](=O)[O-])cc1,12.4%,40.9%,20.1,15.4%,–,22.4%,-2.75% (active),15.6,10.9%,-0.838% (active),16.8%,7.86% (active),10.5%,7.54% (active),-14.5% (active),-23% (active),3.13% (active),16.7,11.7%,5.39% (active)
Cc1cc(NC(=O)Nc2cc(Cl)ccc2C)no1,106%,76.8%,110,108%,–,142%,116%,87,109%,96.2%,231%,103%,96.1%,133%,109%,97.5%,59.4%,102,91.1%,99.3%
COc1ccc(-c2nn(-c3ccccc3)cc2/C=C2\SC(=S)N(CCc3ccc(O)cc3)C2=O)cc1,101%,81%,93.6,90.5%,–,98.6%,95%,84.6,81.9%,60%,94.2%,87.5%,51.2%,62.6%,76.5%,68.3%,75.8%,88.1,60.3%,72.9%
COc1ccc(Cn2cc3c(c2-c2ccccc2)CCc2cncnc2-3)cc1,19.7%,71.1%,62.8,47%,–,59.3%,28.2%,48.4,62.7%,55.2%,109%,76.8%,36.2%,45.8%,42.6%,80%,57.7%,55.4,33.3%,52.3%
Cc1cc(N2CCOCC2)nc(N2CCOCC2)n1,103%,94.4%,99.7,102%,–,113%,90.6%,95.7,95.5%,-1.48% (active),92.2%,108%,96.7%,100%,95.3%,104%,105%,102,99%,104%
O=C1c2ccccc2C(=O)c2c1cccc2-n1nnc2ccccc21,106%,90.8%,104,99.8%,–,118%,79.3%,112,106%,76%,121%,103%,105%,88.4%,80.9%,96%,104%,112,103%,100%
NC(=O)c1ccccc1NC(=O)c1ccccc1Cl,118%,92.8%,98.4,106%,–,112%,129%,103,101%,82.8%,141%,104%,98.3%,98.3%,97.3%,63.7%,-9.77% (active),106,97.4%,106%
Cc1ccc([N+](=O)[O-])cc1NC(=O)Nc1cccc(F)c1,79.8%,90.2%,64.1,64.3%,–,108%,86%,48.6,88.9%,67.7%,69.1%,67.7%,53.4%,78.3%,54.4%,62%,62.6%,60.5,71.8%,82.4%
OCc1nnn(-c2ccccc2)c1CO,103%,94.8%,115,104%,–,128%,113%,121,102%,89.4%,121%,107%,111%,101%,102%,106%,104%,107,101%,100%
CCCCSc1cc(C)nc(N)n1,103%,81%,99.4,93.8%,–,113%,93.4%,97.2,92.1%,45.5%,93.8%,96.9%,97.6%,92.8%,91.7%,102%,98%,101,93.9%,92%

# Reference: PubChem BioAssay (NCI)
